Assay results: the supplement of paper PMC10849652
The full data set covers some 7,900 targets. This sample favours those with a hit. About 0.6% of all pairs of compound and target were hits.

Legend:
Experiment in all cases: log2 fold change, soluble protein after heating vs DMSO (PISA); higher = thermal stabilisation; K562 cells, 10 uM, 30 min; active = over 0.2 and 3.5 SD of the protein, either way, in both replicates (recomputed)
[1] = compound: CC[C@@H]1C(=O)N(C)c2cnc(Nc3ccc(C(=O)NC4CCN(C)CC4)cc3OC)nc2N1C1CCCC1
In short: (§1)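 For each measurement, 10 μM compound was applied for 30 min to K562 cells at 2×10^6 cells/mL. Aliquots were heated for 3 min across 48°C-58°C, pooled, and extracted in PBS with 0.5% NP-40 at 4°C; the supernatant after 21,000xg for 90 min was soluble protein. This was quantified by TMTpro 16plex LC-MS/MS with channel sums equalised, and thermal stability was reported relative to control samples from duplicates, on a log2 fold-change scale.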

volasertib = compound: CC[C@@H]1C(=O)N(C)c2cnc(Nc3ccc(C(=O)N[C@H]4CC[C@H](N5CCN(CC6CC6)CC5)CC4)cc3OC)nc2N1C(C)C [volasertib]
In short: as §1

[2] = compound: CC[C@H](C)N1C=C(C2=C(C=C(C=C21)C3=CN=C(C=C3)N4CCNCC4)C(=O)NCC5=C(C=C(NC5=O)C)C)C
In short: as §1

epoxomicin = compound: CC[C@H](C)[C@@H](C(=O)N[C@@H]([C@@H](C)O)C(=O)N[C@@H](CC(C)C)C(=O)[C@]1(CO1)C)NC(=O)[C@H]([C@@H](C)CC)N(C)C(=O)C [epoxomicin]
In short: as §1

[3] = compound: CCn1c(C(=O)N(C2CC2)C2CC2)cc2c3c(ncn3C)c(Nc3cc(C)n(C)n3)nc21
In short: as §1

[4] = compound: CCn1cc(-c2ccnc3[nH]c(-c4cccc(CN(C)C)c4)cc23)c(-c2ccc(NC(=O)N(C)C)cc2)n1
In short: as §1

[5] = compound: CN(C)CC(=O)Nc1ccc2[nH]c(=O)c3ccccc3c2c1
In short: as §1

rosiglitazone = compound: CN(CCOC1=CC=C(C=C1)C[C@H]2C(=O)NC(=O)S2)C3=CC=CC=N3 (racemic) [rosiglitazone]
In short: as §1

[6] = compound: CN1C2=C(C3=C1C(=O)N(N=C3)CC4=CC(=CC=C4)N)SC(=C2)S(=O)C
In short: as §1

[7] = compound: CN1CCC(CNc2ccc3ncc(-c4cccc(OC(F)(F)F)c4)n3n2)CC1
In short: as §1

saracatinib = compound: CN1CCN(CCOc2cc(OC3CCOCC3)c3c(Nc4c(Cl)ccc5c4OCO5)ncnc3c2)CC1 [saracatinib]
In short: as §1

sotrastaurin = compound: CN1CCN(c2nc(C3=C(c4c[nH]c5ccccc45)C(=O)NC3=O)c3ccccc3n2)CC1 [sotrastaurin]
In short: as §1

alvocidib = compound: CN1CC[C@H](c2c(O)cc(O)c3c(=O)cc(-c4ccccc4Cl)oc23)[C@H](O)C1 [alvocidib]
In short: as §1

Tubastatin A = compound: CN1CCc2c(c3ccccc3n2Cc2ccc(C(=O)NO)cc2)C1 [Tubastatin A]
In short: as §1

[8] = compound: CNC(=O)C1=CC=CC=C1NC2=NC(=NC=C2Cl)NC3=C(C=C(C=C3)N4CCOCC4)OC
In short: as §1

defactinib = compound: CNC(=O)c1ccc(Nc2ncc(C(F)(F)F)c(NCc3nccnc3N(C)S(C)(=O)=O)n2)cc1 [defactinib]
In short: as §1

rucaparib = compound: CNCc1ccc(-c2[nH]c3cc(F)cc4c3c2CCNC4=O)cc1 [rucaparib]
In short: as §1

[9] = compound: CNc1nc(-c2ccc3c(N)n[nH]c3c2)cc(N2C[C@@H](C(=O)NC3CCCCC3)CC[C@H]2C)n1
In short: as §1

encorafenib = compound: COC(=O)N[C@@H](C)CNc1nccc(-c2cn(C(C)C)nc2-c2cc(Cl)cc(NS(C)(=O)=O)c2F)n1 [encorafenib]
In short: as §1

[10] = compound: COC(=O)[C@H](CCSC)NC(=O)C1=C(C=C(C=C1)NC[C@H](CS)N)C2=CC=CC=C2
In short: as §1

Measured: log2 fold change

ATP6V0A2 (UniProt Q9Y487)
UniProt Q9Y487, sequence (Q9Y487 whole entry, looked up): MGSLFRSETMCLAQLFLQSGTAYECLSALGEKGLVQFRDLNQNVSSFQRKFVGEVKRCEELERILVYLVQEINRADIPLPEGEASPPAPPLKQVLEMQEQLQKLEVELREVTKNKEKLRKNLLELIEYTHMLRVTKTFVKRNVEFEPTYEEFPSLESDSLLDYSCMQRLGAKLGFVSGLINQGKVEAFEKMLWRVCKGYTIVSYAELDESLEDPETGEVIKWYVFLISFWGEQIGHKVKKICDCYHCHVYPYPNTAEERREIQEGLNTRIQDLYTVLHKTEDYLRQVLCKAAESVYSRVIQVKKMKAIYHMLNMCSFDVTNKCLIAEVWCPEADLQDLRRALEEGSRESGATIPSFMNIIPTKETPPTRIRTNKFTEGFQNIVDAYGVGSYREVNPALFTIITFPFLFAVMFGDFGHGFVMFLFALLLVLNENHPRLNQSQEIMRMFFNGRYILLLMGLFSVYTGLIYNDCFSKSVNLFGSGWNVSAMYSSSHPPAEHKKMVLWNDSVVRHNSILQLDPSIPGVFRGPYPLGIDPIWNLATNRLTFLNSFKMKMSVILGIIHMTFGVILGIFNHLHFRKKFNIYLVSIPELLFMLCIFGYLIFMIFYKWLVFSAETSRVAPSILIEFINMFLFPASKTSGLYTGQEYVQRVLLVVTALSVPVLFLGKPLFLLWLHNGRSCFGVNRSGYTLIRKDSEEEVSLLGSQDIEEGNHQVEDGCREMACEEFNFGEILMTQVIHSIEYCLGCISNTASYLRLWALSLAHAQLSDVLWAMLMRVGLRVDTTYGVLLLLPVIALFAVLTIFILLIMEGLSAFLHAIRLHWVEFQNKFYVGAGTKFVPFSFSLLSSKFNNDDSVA
inactive: [1] -0.039 | volasertib -0.039 | [2] 0.067 | epoxomicin 0.043 | [3] 0.007 | [4] 0.028 | [5] -0.034 | rosiglitazone -0.037 | [6] 0.006 | [7] -0.169 | saracatinib -0.009 | sotrastaurin -0.07 | alvocidib 0.036 | Tubastatin A 0.061 | [8] -0.003 | defactinib 0.019 | rucaparib -0.003 | [9] -0.021 | encorafenib 0.043 | [10] -0.039

AGPAT5 (UniProt Q9NUQ2)
inactive: [1] -0.169 | [2] -0.068 | epoxomicin 0.007 | [3] 0.023 | [4] -0.13 | [5] 0 | rosiglitazone 0.01 | [6] -0.067 | [7] -0.25 | saracatinib 0.016 | sotrastaurin 0.08 | alvocidib -0.085 | Tubastatin A -0.075 | [8] -0.021 | defactinib 0.011 | rucaparib 0.012 | [9] 0.083 | encorafenib -0.011 | [10] -0.019
active: volasertib -0.281

BYSL (UniProt Q13895)
inactive: [1] -0.009 | volasertib -0.113 | [2] 0.072 | epoxomicin 0.118 | [3] -0.077 | [4] 0.053 | [5] 0.079 | rosiglitazone 0.045 | [6] 0.09 | [7] 0.053 | saracatinib -0.042 | sotrastaurin -0.101 | alvocidib -0.03 | Tubastatin A 0.136 | [8] 0.034 | defactinib -0.004 | rucaparib -0.004 | [9] 0.094 | encorafenib 0.034 | [10] -0.073

ACP1 (UniProt P24666)
UniProt P24666, sequence (P24666 whole entry, looked up): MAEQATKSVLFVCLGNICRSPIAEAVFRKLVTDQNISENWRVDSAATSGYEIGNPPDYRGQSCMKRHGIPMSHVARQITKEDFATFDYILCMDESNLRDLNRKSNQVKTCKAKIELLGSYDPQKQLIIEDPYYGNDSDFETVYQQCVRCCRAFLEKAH
inactive: [1] 0.084 | volasertib -0.102 | [2] -0.001 | epoxomicin 0.03 | [3] -0.034 | [4] 0.077 | [5] 0.12 | rosiglitazone 0.167 | [6] 0.099 | [7] -0.061 | saracatinib -0.031 | sotrastaurin -0.054 | alvocidib -0.111 | Tubastatin A 0.141 | [8] -0.1 | defactinib -0.044 | rucaparib 0.12 | [9] 0.123 | encorafenib 0.035 | [10] -0.111

ARFRP1 (UniProt Q13795)
UniProt Q13795, sequence (Q13795 whole entry, looked up): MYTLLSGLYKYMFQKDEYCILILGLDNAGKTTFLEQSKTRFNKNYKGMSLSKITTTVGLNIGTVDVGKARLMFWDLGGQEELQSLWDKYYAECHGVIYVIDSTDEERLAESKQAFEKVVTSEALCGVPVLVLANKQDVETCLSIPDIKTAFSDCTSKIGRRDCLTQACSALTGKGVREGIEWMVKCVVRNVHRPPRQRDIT
inactive: [1] -0.038 | volasertib -0.05 | [2] 0.048 | epoxomicin 0.037 | [3] 0.026 | [4] -0.23 | [5] 0.012 | rosiglitazone -0.021 | [6] -0.021 | [7] 0.071 | saracatinib 0.108 | sotrastaurin -0.035 | alvocidib -0.008 | Tubastatin A -0.059 | [8] 0.037 | defactinib 0.01 | rucaparib 0.033 | [9] 0.031 | encorafenib -0.027 | [10] -0.137

ATP23 (UniProt Q9Y6H3)
UniProt Q9Y6H3, sequence (Q9Y6H3 whole entry, looked up): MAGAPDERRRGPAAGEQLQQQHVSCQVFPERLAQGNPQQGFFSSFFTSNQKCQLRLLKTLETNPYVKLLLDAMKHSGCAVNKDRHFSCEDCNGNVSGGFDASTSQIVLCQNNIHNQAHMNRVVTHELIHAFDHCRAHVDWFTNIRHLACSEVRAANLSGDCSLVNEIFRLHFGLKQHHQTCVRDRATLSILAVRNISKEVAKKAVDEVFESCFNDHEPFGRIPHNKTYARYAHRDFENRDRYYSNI
inactive: [1] -0.007 | volasertib 0.004 | [2] -0.078 | epoxomicin 0.016 | [3] 0.059 | [4] 0.055 | [5] -0.045 | rosiglitazone -0.011 | [6] -0.087 | saracatinib 0.029 | sotrastaurin 0.04 | alvocidib -0.031 | Tubastatin A -0.056 | [8] 0.055 | defactinib 0.028 | rucaparib 0.096 | [9] 0.041 | encorafenib 0.001 | [10] 0.01
active: [7] -0.478

ATP6V1C1 (UniProt P21283)
active: [4] -0.282 | [7] 0.377
inactive: [1] 0.027 | volasertib -0.196 | [2] 0.066 | epoxomicin 0.064 | [3] -0.022 | [5] -0.008 | rosiglitazone 0.032 | [6] 0.069 | saracatinib -0.193 | sotrastaurin -0.07 | alvocidib 0.026 | Tubastatin A 0.059 | [8] -0.034 | defactinib -0.011 | rucaparib 0.137 | [9] 0.004 | encorafenib 0.083 | [10] -0.013

ACSL1 (UniProt P33121)
UniProt P33121, sequence (P33121 whole entry, looked up): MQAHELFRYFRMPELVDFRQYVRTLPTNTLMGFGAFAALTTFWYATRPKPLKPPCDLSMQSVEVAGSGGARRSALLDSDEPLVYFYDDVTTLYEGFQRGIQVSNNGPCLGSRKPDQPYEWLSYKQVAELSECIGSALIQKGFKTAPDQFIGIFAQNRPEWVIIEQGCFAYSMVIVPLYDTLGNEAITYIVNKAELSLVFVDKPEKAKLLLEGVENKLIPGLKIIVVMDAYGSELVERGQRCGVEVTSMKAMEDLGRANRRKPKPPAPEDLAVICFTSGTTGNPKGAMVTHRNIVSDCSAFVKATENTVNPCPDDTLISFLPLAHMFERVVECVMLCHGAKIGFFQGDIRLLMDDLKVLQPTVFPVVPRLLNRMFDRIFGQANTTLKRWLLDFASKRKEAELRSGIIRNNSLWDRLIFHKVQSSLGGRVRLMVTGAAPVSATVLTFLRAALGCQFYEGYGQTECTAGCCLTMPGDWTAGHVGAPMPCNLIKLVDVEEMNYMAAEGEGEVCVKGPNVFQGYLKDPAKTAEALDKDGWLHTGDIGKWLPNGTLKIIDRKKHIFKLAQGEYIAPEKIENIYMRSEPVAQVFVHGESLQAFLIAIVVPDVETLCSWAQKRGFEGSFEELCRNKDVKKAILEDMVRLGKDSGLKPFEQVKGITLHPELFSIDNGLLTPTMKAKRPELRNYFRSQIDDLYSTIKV
active: [7] -0.393
inactive: [1] -0.09 | volasertib -0.183 | [2] 0.012 | epoxomicin 0.018 | [3] 0.05 | [4] -0.031 | [5] 0 | rosiglitazone 0.003 | [6] -0.064 | saracatinib 0 | sotrastaurin 0.029 | alvocidib -0.083 | Tubastatin A -0.075 | [8] -0.003 | defactinib -0.025 | rucaparib -0.021 | [9] -0.025 | encorafenib 0.031 | [10] 0.042

AARS2 (UniProt Q5JTZ9)
inactive: [1] 0.001 | volasertib -0.199 | [2] 0.023 | epoxomicin 0.023 | [3] -0.015 | [4] -0.05 | [5] 0.031 | rosiglitazone 0.054 | [6] -0.062 | saracatinib 0 | sotrastaurin -0.05 | alvocidib -0.1 | Tubastatin A -0.096 | [8] -0.019 | defactinib -0.027 | rucaparib 0.008 | [9] 0.004 | encorafenib 0 | [10] -0.017
active: [7] -0.312

BRIX1 (UniProt Q8TDN6)
UniProt Q8TDN6, sequence (Q8TDN6 whole entry, looked up): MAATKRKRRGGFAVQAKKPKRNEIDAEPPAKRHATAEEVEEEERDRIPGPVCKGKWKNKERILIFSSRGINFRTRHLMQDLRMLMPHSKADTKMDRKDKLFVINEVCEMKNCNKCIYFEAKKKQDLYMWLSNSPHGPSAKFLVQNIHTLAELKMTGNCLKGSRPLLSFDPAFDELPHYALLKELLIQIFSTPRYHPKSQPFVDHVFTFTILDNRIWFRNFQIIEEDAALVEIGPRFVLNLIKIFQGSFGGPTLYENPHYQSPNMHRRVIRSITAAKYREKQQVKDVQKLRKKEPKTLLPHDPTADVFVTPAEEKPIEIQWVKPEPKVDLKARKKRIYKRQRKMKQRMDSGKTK
inactive: [1] 0.166 | volasertib 0.317 | [2] 0.048 | epoxomicin -0.343 | [3] -0.041 | [4] 0.31 | [5] -0.143 | rosiglitazone -0.266 | [6] 0.36 | [7] 0.481 | saracatinib -0.106 | sotrastaurin -0.051 | alvocidib 0.174 | Tubastatin A 0.2 | [8] -0.154 | defactinib 0.394 | rucaparib 0.253 | [9] 0.129 | encorafenib 0.123 | [10] 0.017

AP2A1 (UniProt O95782)
UniProt O95782, sequence (O95782 whole entry, looked up): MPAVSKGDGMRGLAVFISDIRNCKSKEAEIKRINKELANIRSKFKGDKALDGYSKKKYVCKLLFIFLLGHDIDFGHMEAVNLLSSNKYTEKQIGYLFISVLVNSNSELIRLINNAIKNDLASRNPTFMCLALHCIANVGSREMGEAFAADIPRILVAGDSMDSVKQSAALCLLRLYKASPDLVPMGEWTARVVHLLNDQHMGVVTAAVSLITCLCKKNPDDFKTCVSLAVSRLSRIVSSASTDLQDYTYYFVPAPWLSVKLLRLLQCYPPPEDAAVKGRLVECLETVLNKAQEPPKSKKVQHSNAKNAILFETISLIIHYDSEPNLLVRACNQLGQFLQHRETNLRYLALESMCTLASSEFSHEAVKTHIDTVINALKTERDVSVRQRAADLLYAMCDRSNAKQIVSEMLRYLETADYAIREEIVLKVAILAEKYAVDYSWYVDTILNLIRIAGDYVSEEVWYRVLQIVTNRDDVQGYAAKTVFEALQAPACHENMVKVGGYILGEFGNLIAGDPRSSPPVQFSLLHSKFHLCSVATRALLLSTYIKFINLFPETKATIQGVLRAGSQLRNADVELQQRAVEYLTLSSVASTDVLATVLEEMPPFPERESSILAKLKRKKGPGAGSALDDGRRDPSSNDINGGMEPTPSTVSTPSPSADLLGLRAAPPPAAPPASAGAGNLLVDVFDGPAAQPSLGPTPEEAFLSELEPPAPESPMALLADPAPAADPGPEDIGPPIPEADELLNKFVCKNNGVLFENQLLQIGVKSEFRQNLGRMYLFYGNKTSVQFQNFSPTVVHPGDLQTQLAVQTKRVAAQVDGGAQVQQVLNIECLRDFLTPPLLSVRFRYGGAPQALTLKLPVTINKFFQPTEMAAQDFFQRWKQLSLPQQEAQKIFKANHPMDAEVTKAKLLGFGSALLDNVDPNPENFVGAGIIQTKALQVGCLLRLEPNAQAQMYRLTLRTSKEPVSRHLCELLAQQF
inactive: [1] 0.076 | volasertib -0.085 | [2] 0.015 | epoxomicin -0.011 | [3] 0.022 | [4] -0.002 | [5] -0.041 | rosiglitazone -0.011 | [6] 0.005 | [7] 0 | saracatinib 0.049 | sotrastaurin 0.001 | alvocidib 0.027 | Tubastatin A 0.001 | [8] 0.004 | defactinib 0.012 | rucaparib 0.01 | [9] -0.047 | encorafenib 0.032 | [10] -0.038

ATP12A isoform 2 (UniProt P54707)
active: [7] 0.242
inactive: [1] 0.081 | volasertib 0 | [2] -0.029 | epoxomicin 0.013 | [3] 0.04 | [4] -0.031 | [5] -0.047 | rosiglitazone 0.015 | [6] -0.085 | saracatinib 0.011 | sotrastaurin 0.031 | alvocidib -0.026 | Tubastatin A -0.019 | [8] 0.002 | defactinib -0.072 | rucaparib -0.027 | [9] 0.023 | encorafenib -0.015 | [10] -0.005

ANAPC2 (UniProt Q9UJX6)
UniProt Q9UJX6, sequence (Q9UJX6 whole entry, looked up): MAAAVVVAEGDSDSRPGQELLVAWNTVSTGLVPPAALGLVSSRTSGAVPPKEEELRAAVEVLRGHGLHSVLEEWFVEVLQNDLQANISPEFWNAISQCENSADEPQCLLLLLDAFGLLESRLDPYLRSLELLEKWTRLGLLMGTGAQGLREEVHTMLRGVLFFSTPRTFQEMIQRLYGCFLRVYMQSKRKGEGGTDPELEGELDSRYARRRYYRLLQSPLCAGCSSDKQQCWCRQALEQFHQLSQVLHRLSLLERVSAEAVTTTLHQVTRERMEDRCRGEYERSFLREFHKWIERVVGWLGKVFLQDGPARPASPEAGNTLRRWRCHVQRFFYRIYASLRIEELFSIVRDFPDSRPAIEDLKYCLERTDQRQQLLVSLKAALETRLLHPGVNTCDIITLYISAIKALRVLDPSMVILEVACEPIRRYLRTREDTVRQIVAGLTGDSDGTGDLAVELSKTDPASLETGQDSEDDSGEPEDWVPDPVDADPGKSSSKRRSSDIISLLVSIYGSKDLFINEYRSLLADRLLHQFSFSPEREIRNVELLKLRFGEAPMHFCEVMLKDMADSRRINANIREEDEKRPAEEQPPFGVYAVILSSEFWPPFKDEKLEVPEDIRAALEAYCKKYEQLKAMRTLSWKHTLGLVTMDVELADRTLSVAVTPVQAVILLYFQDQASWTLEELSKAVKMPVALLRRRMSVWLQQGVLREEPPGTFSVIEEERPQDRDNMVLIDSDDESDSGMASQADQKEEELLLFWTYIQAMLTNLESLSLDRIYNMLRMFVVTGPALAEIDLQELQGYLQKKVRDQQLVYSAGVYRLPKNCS
inactive: [1] -0.071 | [2] 0.023 | epoxomicin -0.031 | [3] -0.027 | [4] -0.018 | [5] 0.004 | rosiglitazone 0.191 | [6] 0.03 | [7] -0.001 | saracatinib -0.003 | sotrastaurin -0.084 | alvocidib -0.02 | Tubastatin A 0.009 | [8] -0.011 | defactinib -0.049 | rucaparib 0.027 | [9] -0.063 | encorafenib 0.124 | [10] 0.006
active: volasertib -0.338

ALG11 (UniProt Q2TAA5)
inactive: [1] -0.034 | volasertib -0.17 | [2] 0.126 | epoxomicin 0.038 | [3] -0.075 | [4] 0.006 | [5] 0.018 | rosiglitazone 0.021 | [6] -0.109 | [7] 0.042 | saracatinib 0.047 | sotrastaurin 0.013 | alvocidib -0.064 | Tubastatin A -0.023 | [8] -0.018 | defactinib -0.021 | rucaparib -0.015 | [9] -0.021 | encorafenib 0.073 | [10] -0.082

ACSL4 (UniProt O60488)
inactive: [1] -0.15 | volasertib -0.276 | [2] -0.051 | epoxomicin 0.024 | [3] -0.098 | [4] -0.029 | [5] 0.092 | [6] 0.051 | [7] -0.229 | saracatinib -0.128 | sotrastaurin -0.086 | alvocidib 0.033 | Tubastatin A 0.071 | [8] 0.05 | defactinib -0.041 | rucaparib 0.069 | [9] 0.043 | encorafenib 0.094 | [10] -0.024
active: rosiglitazone 1.17

B4GALNT1 (UniProt Q00973)
UniProt Q00973, sequence (Q00973 whole entry, looked up): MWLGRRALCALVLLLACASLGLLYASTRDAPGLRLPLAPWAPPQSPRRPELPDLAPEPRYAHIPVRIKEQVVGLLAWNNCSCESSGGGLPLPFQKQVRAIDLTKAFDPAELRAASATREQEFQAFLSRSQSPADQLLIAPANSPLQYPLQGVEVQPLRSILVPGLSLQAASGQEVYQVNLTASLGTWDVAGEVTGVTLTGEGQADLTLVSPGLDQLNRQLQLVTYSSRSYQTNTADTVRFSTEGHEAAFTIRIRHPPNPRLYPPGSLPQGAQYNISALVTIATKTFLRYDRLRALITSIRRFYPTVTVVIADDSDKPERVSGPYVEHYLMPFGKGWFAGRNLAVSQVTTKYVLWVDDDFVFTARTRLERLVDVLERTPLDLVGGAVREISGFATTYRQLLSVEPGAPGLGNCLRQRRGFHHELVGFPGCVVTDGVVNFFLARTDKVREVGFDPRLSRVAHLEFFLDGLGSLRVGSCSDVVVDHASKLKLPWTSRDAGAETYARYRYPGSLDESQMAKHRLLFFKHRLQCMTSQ
inactive: [1] -0.243 | volasertib -0.097 | [2] -0.115 | epoxomicin -0.059 | [3] 0.078 | [4] 0.01 | [5] 0.143 | rosiglitazone 0.025 | [6] -0.103 | [7] 0.173 | saracatinib -0.143 | sotrastaurin -0.07 | alvocidib 0.177 | Tubastatin A -0.057 | [8] -0.021 | defactinib -0.182 | rucaparib 0.017 | [9] 0.025 | encorafenib 0.144 | [10] -0.425
